Source: PubChem
Shown is part of a subset that was picked to be rich in hits.
nsP2pro inh – CHIKV nsP2 protease inhibition, primary qHTS; 1.1% of 31,000 active; Potency, µM (top dose mostly 24.9 µM), actives largely listed as inhibitors; AID 1964107; FRET peptide cleavage, nsP2pro, fluorescence 1 h; note: nearly all actives have a fitted effect of over 60% in size
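FRET cleavage of 2.5 uM peptide 2 by 150 nM CHIKV protease domain at pH 8.0 (Tris, Tween 20). Compounds at 7 concentrations (up to 25 uM) preincubated 15 min. Fluorescence read after 1 h at room temperature.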
CHIKV nsP2 cell – cell-based CHIKV nsP2 protease inhibition, secondary; shares compounds with nsP2pro inh; cell-based CHIKV nsP2 protease reporter assay; Potency, µM (doses to about 51.1 µM), usual class: inhibitors; 10% of 450 active; note: nearly all actives have a fitted effect of over 70% in size
NSP2 full ctr – selectivity test for CHIKV nsP2 protease inhibitors: full-length NSP2; 39% of 410 active; Potency, µM (titrated, usually from 50.7 µM), most hits filed as inhibitors; shares compounds with nsP2pro inh; Full-length CHIKV NSP2 protease enzymatic counterscreen; note: nearly all actives have a fitted effect of over 65% in size
Furin counterscr – selectivity counter-screen for CHIKV nsP2 protease inhibitors: human furin | 6% of 410 active | Recombinant human furin enzymatic counterscreen, fluorogenic substrate | Potency, µM (top dose mostly 50.6 µM), usual class: inhibitors | shares compounds with nsP2pro inh
nsP2 NS23 pep – nsP2pro inhibition on native NS2/3 peptide substrate | Potency, µM (top dose mostly 51 µM), usual class: inhibitors | shares compounds with nsP2pro inh | 34% of 410 active | AID 1964103 | Purified CHIKV nsP2 protease, endogenous NS2/3 peptide cleavage; note: nearly all actives have a fitted effect of over 55% in size
Papain counter – papain protease inhibition, counterscreen for nsP2pro inhibitors. Potency, µM (titrated, usually from 51 µM), actives largely listed as inhibitors. AID 1964104. 5% of 410 active. purified papain protease activity, enzymatic inhibition. shares compounds with nsP2pro inh
nsP2pro conf qHTS – confirmation of CHIKV nsP2 protease inhibitors; shares compounds with nsP2pro inh; Potency, µM (series often up to 25.5 µM), most hits filed as inhibitors; CHIKV nsP2 protease enzymatic activity, qHTS; AID 1964105; 43% of 410 active; note: nearly all actives have a fitted effect of over 75% in size
HCV NS3 counter – selectivity counter-screen for CHIKV nsP2 protease inhibitors: HCV NS3/4A; Potency, µM (titrated, usually from 50.9 µM), actives largely listed as inhibitors; 20% of 410 active; shares compounds with nsP2pro inh; HCV NS3/4A protease biochemical counterscreen; note: nearly all actives have a fitted effect of over 55% in size
Each line names hits and unclear results; the compound was inactive in the other large screens (follow-up assays come after a bar, where shown). Calls come from the whole dose curve.

CCN1Cc2ccccc2N(CC(O)Cc2ccccc2)CCC1=O (stereo not drawn)	none
CC(=O)N1CCN(c2ccc(NCc3ccc(-c4ccc(Br)cc4)o3)cc2)CC1	none
Cc1c(Cl)cccc1NC(=O)Cn1c(CCC(=O)O)ccc1-c1cccs1	none
CO[C@H]1c2cc(C(C)C)c(O)c(O)c2[C@@]23CCCC(C)(C)C2[C@@H]1OC3=O (stereo partly drawn)	nsP2pro inh 6.1µM | CHIKV nsP2 cell inactive | NSP2 full ctr 16µM | Furin counterscr inactive | nsP2 NS23 pep 13µM | Papain counter inconclusive | nsP2pro conf qHTS 5.5µM | HCV NS3 counter inactive
C=C1C(=O)O[C@@H]2/C=C(\CO)CC/C=C(\CO)[C@H](OC(C)=O)C(OC(=O)C(C)CC)C12 (stereo partly drawn)	none
C=C1C(=O)O[C@@H]2C[C@H](C)[C@@H]3CC(=O)C(C)=C3C[C@H]12	nsP2pro inh 0.442µM | CHIKV nsP2 cell inconclusive | NSP2 full ctr inconclusive | Furin counterscr inactive | nsP2 NS23 pep inconclusive | Papain counter inactive | nsP2pro conf qHTS inconclusive | HCV NS3 counter inactive
CCn1ccnc1CNC(=O)c1cc(OC)ccc1OC1CCN(C(=O)C2CC2)CC1	none
CNC1CCC(N(Cc2ccc(OC)c(-c3ccc(C#N)cc3)c2)C(=O)c2sc3ccccc3c2Cl)CC1 (stereo not drawn)	none
Oc1ccc(Nc2nc(-c3ccncc3)nc3ccccc23)cc1F	none
Nc1c(-c2ccncc2)cc[nH]c1=O	none
CCN(CC)C(=O)[C@@H]1CCC[C@@H](NC(C)=O)CN(C)C(=O)C1	none
N#Cc1c2nc3ccccc3nc2n2ccc(NC(=O)c3cccs3)cc12	none
COc1ccc(S(=O)(=O)N2CCN(S(=O)(=O)c3ccc(OC)cc3)CC2)cc1	none
CC1=C(C(=O)O)/C(=C\CO[C@@H]2O[C@H](CO)[C@@H](O)[C@H](O)[C@H]2O)C(OC(=O)/C=C/c2ccc(O)cc2)C1 (stereo partly drawn)	none
NC(=O)c1ccc[n+](C2OC(COP(=O)([O-])OP(=O)(O)OCC3OC(n4cnc5c(N)ncnc54)C(O)C3O)C(O)C2O)c1 (stereo not drawn)	none
CC(C)(C)OC(=O)N1CCN(c2ccc(NCc3ccc(-c4ccc(C(C)(C)C)cc4)o3)cc2)CC1	none
CNc1cc(C2CC(NC(=O)COc3ccc(Cl)cc3C)C2)nc(N)n1 (stereo not drawn)	none
CC1=C(C(=O)OCC2CCCCC2)C(c2ccccc2F)CC(=O)N1 (stereo not drawn)	none
CC(C)(C)OC(=O)N1CCN(c2ccc(NCc3coc(-c4ccc(C#N)cc4)c3)cc2)CC1	nsP2pro inh 10µM | CHIKV nsP2 cell inconclusive | NSP2 full ctr inactive | Furin counterscr inactive | nsP2 NS23 pep inactive | Papain counter inactive | nsP2pro conf qHTS inactive | HCV NS3 counter inconclusive
COCC(=O)N[C@@H]1CCC[C@@H](C(=O)NC2CC2)CC(=O)N(C)C1	none
COc1ccc(CC(=O)Nc2sc3c(c2C(=O)Nc2ccccc2)CCCCC3)cc1	none
CC(=O)N1CCOc2ccc(CCC(=O)N3CCN(C4CCCCC4)CC3)cc2C1	none
O=C(CCn1ccn2nc3c(c2c1=O)CCCC3)Nc1ccc(F)cc1F	none
Cc1ccc(S(=O)(=O)Nc2cnccc2C(=O)Nc2ccc(C#N)cc2)cc1	none
COC(=O)C[C@H]1C(C)(C)[C@H](OC(=O)c2ccccc2)C2CC3=C4CC(=O)O[C@@H](c5ccoc5)[C@]4(C)CCC3[C@@]1(C)C2=O (stereo partly drawn)	none
C[C@@](Cc1ccc(O)c(O)c1)(NN)C(=O)O	nsP2pro inh 11µM
O=C(O)c1ccc(C(=O)O)cc1	none
Cc1cc(-c2nnc3n2CCCCC3)c(C)n1-c1cccc(C(F)(F)F)c1	none
COC(=O)N1CC2(CC2)C[C@H](C(=O)NO)[C@H]1C(=O)N1CCN(c2ccccc2)CC1	none
CN(Cc1cccc(OC(F)(F)F)c1)C(=O)C1(c2ccc(Cl)cc2)CCOCC1	none
O=C([C@@H]1C[C@H](F)CN1C(=O)NCc1ccc(OC(F)(F)F)cc1)N1CCCCC1	none
CC(=O)NC1CC2(CCN(C(=O)CCCNC(=O)OC(C)(C)C)CC2)Oc2ccccc21 (stereo not drawn)	nsP2pro inh inconclusive | CHIKV nsP2 cell inactive | NSP2 full ctr inactive | Furin counterscr inactive | nsP2 NS23 pep inconclusive | Papain counter inactive | nsP2pro conf qHTS inconclusive | HCV NS3 counter inconclusive
NC(=O)c1ncn(C2OC(CO)C(O)C2O)c1O (stereo not drawn)	none
O=C(c1ccc(CCC2COc3ccccc3O2)cc1)N1CCCCC1 (stereo not drawn)	none
C=CCNC(=O)c1cnn2c1CN(C(=O)OCc1ccccc1)CC2	none
CCCCCCCCC=CCCCCCCCC(=O)NCCOC(=O)CC(C(=O)O)S(=O)(=O)O (stereo not drawn)	none
CCOc1ccccc1C(=O)NCc1coc(-c2ccc(OC(F)F)c(OC(C)C)c2)n1	none
N#Cc1cnc(NS(=O)(=O)c2ccc(NC(=O)Cc3ccc(Cl)c(Cl)c3)cc2)s1	none
Cc1cc(C)nc(NC(=S)N2CCN(c3ncccc3Cl)CC2)c1	none
CN(C)C1(CNC(=O)c2ccc(OC3CCN(C(=O)C4CC4)CC3)cc2)CCCCC1	nsP2pro inh inconclusive | CHIKV nsP2 cell inactive | NSP2 full ctr inactive | Furin counterscr inactive | nsP2 NS23 pep inconclusive | Papain counter inactive | nsP2pro conf qHTS inactive | HCV NS3 counter inactive
Cc1cnc(-c2ccccc2C(C)C)nc1NCC1CCN(c2cccnc2)C1 (stereo not drawn)	none
FC(F)(F)c1ccccc1-c1nc(NCc2ccc(Cl)c(Cl)c2)c2ccccc2n1	none
CC(C)CCNC(=O)C1CCCN(C2CCN(CCc3ccccc3)CC2)C1 (stereo not drawn)	none
COc1ccc(COC(=O)C2=C(C)NC(=O)CC2c2cccc(Cl)c2Cl)cc1 (stereo not drawn)	none
